Laboratory results: PubChem BioAssay (NCI)
About 83,000 compounds went through this panel and 20% of them were active in at least one assay; those are over-represented in the sample as a whole.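 Results are percent growth after 48 hours of single-concentration exposure. 100 means growth as in untreated cells, lower positive values show inhibition; negative values down to -100 show cell death.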 Values without a mark were called inactive. Active and inactive are the calls of the source. How the source made its calls: active means growth percent below 10; inactive means the rest.

Assays:
Assay in all cases: NCI-60 one-dose screen, 48 h (100 = growth as untreated, 0 = no growth, -100 = all killed)
HCT-15 colon = conditions: 10 µM unless noted
HT29 colon = conditions: 10 µM unless noted
SNB-75 CNS = conditions: 10 µM unless noted
SNB-19 CNS = conditions: 10 µM unless noted
U251 CNS = conditions: 10 µM unless noted
PC-3 prostate = conditions: 10 µM unless noted
SK-MEL-5 melanoma = conditions: 10 µM unless noted
UACC-62 melanoma = conditions: 10 µM unless noted
LOX IMVI melanoma = conditions: 10 µM unless noted
SK-MEL-28 melanoma = conditions: 10 µM unless noted
SK-MEL-2 melanoma = conditions: 10 µM
EKVX NSCLC = conditions: 10 µM unless noted
SN12C renal = conditions: 10 µM unless noted
UO-31 renal = conditions: 10 µM unless noted
TK-10 renal = conditions: 10 µM unless noted
ACHN renal = conditions: 10 µM unless noted
A498 renal = conditions: 10 µM unless noted
CCRF-CEM leukemia = conditions: 10 µM unless noted
MOLT-4 leukemia = conditions: 10 µM unless noted
CAKI-1 renal = conditions: 10 µM unless noted

SMILES	growth (HCT-15 colon)	growth (HT29 colon)	growth (SNB-75 CNS)	growth (SNB-19 CNS)	growth (U251 CNS)	growth (PC-3 prostate)	growth (SK-MEL-5 melanoma)	growth (UACC-62 melanoma)	growth (LOX IMVI melanoma)	growth (SK-MEL-28 melanoma)	growth (SK-MEL-2 melanoma)	growth (EKVX NSCLC)	growth (SN12C renal)	growth (UO-31 renal)	growth (TK-10 renal)	growth (ACHN renal)	growth (A498 renal)	growth (CCRF-CEM leukemia)	growth (MOLT-4 leukemia)	growth (CAKI-1 renal)
C=CC[n+]1c(/C=C/C=C2\N(C)c3ccccc3C2(C)C)sc2ccc(OC)cc21	12.8%	9.18% (active)	20%	28.2%	15.9%	17.6%	-90.7% (active)	19.5%	15.9%	37.5%	-13.4% (active)	10.9%	11.7%	13.7%	32.8%	10.8%	17.7%	21.5%	10.2%	
CCCCCCCCCCCC[n+]1ccccc1	39.4%	1.53% (active)	0.831% (active)	8.57% (active)	-0.664% (active)	-38.2% (active)	-95.3% (active)	-41.9% (active)	-40.9% (active)	21.4%	-30.4% (active)	5.6% (active)	3.89% (active)	35%	-54.1% (active)	36.2%	19%	1.54% (active)	-19.1% (active)	
Nc1nc(=S)c2ncn(C3OC(COC(=O)c4ccc(Cl)cc4)C(OC(=O)c4ccc(Cl)cc4)C3OC(=O)c3ccc(Cl)cc3)c2[nH]1 (stereo unspecified)	95.5%	87.9%	76.7%	86.9%	38%	84.9%	65.7%	94.1%	90.5%	82.4%	94.5%	71.4%	92.7%	79.4%	91.3%	98.2%	75%	12.7%	65.1%	
CCN(CC)CCNc1ccc(N=Nc2cnc3ccccc3c2)c2ccccc12	-66.5% (active)	-90.3% (active)	-56.8% (active)	-71.7% (active)	-76.9% (active)	-83.8% (active)	-97.8% (active)	-92.5% (active)	-81% (active)	-92.8% (active)	-76.9% (active)	-2.28% (active)	-88.9% (active)	-94.2% (active)	-79% (active)	-69.6% (active)		-78.2% (active)	-49.7% (active)	
CCc1ccc(C2=C(O)C(=O)C(c3ccc(CC)cc3)=C(O)C2=O)cc1	6.42% (active)	0.54% (active)	-16.9% (active)	8.83% (active)	1.63% (active)	6.64% (active)	-58.7% (active)	-44.1% (active)	4.72% (active)	-19.2% (active)	-44.4% (active)	-15% (active)	-6.25% (active)	0.57% (active)	5.31% (active)	-9.41% (active)	-31% (active)		-6.88% (active)	
COc1cc(-c2nc(C(=O)Nc3ccc(C)cc3)nn2-c2ccc(F)c(F)c2)cc(OC)c1OC	94.7%	75.5%	84.9%	104%	100%	96.7%	95.8%	105%	99%	108%	89.5%	99.9%	97.5%	72.9%	98.8%	105%	112%	102%	94.9%	
O=C1CC(c2ccc3c(c2)OCO3)c2ncn(-c3ccc(Cl)cc3)c2N1 (stereo unspecified)	24.2%	10.9%	30.1%	47.8%	21.9%	45.1%	24.8%	34.4%	51.7%	55.4%	43.4%	68.2%	56.6%	61.3%	67.9%			28.2%	32%	
CCCC(=O)OCC1OC(n2cnc3c(=S)nc(N)[nH]c32)C(OC(=O)CCC)C1OC(=O)CCC (stereo unspecified)	50.2%	30.2%	34.8%	89.3%	68.2%	76.1%	42.8%	8.36% (active)	12%	75.8%	15%	42.4%	42.8%	43.3%	23.5%	39.7%	-2.02% (active)		0.324% (active)	
CC(=O)OC1Oc2ccccc2-c2oc(=O)c(-c3cc4ccc(N(C)C)cc4oc3=O)cc21 (stereo unspecified)	46.2%	72.4%	71.1%	48.2%	48.3%	34.8%	18.8%	67.3%	43.2%	103%	46.7%	35.3%	72%		12.2%	47.4%	14.2%	6.68% (active)	-28.3% (active)	46.1%
